Measured values taken from PubChem BioAssay (NCI).
“And” between values parts separate entries of the source, which are not always exact repeats. Equal values may be shown once. About 83,000 compounds went through this panel and 20% of them were active in at least one assay; those are over-represented in the sample as a whole.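 Assay: single dose, 48 h. Readout: percent growth (0 = no net growth; negative = cell death). Active: <10.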 Unmarked numbers belong to inactive results. The source made the active and inactive calls.

Experiments:
Test in all cases: NCI-60 one-dose screen, 48 h (100 = growth as untreated, 0 = no growth, -100 = all killed)
Conditions in all cases: 10 µM unless noted
[1] = tested on: SR leukemia
[2] = tested on: RPMI-8226 leukemia
[3] = tested on: OVCAR-8 ovarian
[4] = tested on: OVCAR-5 ovarian
[5] = tested on: SK-OV-3 ovarian
[6] = tested on: IGROV1 ovarian
[7] = tested on: OVCAR-3 ovarian
[8] = tested on: HS 578T breast
[9] = tested on: NCI/ADR-RES ovarian
[10] = tested on: T-47D breast
[11] = tested on: BT-549 breast
[12] = tested on: MDA-MB-435 melanoma
[13] = tested on: MCF7 breast
[14] = tested on: HCC-2998 colon
[15] = tested on: KM12 colon
[16] = tested on: OVCAR-4 ovarian
[17] = tested on: SW-620 colon
[18] = tested on: HCT-116 colon

| Structure (SMILES) | growth [1] | growth [2] | growth [3] | growth [4] | growth [5] | growth [6] | growth [7] | growth [8] | growth [9] | growth [10] | growth [11] | growth [12] | growth [13] | growth [14] | growth [15] | growth [16] | growth [17] | growth [18] |
| --- | --- | --- | --- | --- | --- | --- | --- | --- | --- | --- | --- | --- | --- | --- | --- | --- | --- | --- |
| CN1CCN(C(=O)OCc2nc3c(N4CCOCC4)nc(Cl)nc3n2C)CC1 | -28% (active) | -28.2% (active) | -80.3% (active) | -73.7% (active) | 69.9% | -95.4% (active) | -80.4% (active) | -31.2% (active) | -1.09% (active) | -29.3% (active) | -84.2% (active) | -55.4% (active) | -45.9% (active) | -9.16% (active) | 15.5% |  |  |  |
| CC(=O)OC[C@]12CCC(C)(C)C=C1[C@H]1CC[C@@H]3[C@@]4(C)CCCNC(C)(C)[C@@H]4CC[C@@]3(C)[C@]1(C)CC2 | 13.7% | -4.32% (active) | 71.9% | 96.7% | 90.5% | 43.6% | 30.7% | 92.5% | 104% |  | 63.8% |  | 46.6% | 49% | 25.5% | 41.8% | 49.9% | 34.1% |
| CCCCCCCCCCCCC[C@H](O)C[C@H](O)[C@H](C)N | -35.7% [1.25 µM] (active) | 33.2% [1.25 µM] |  | 86.1% [1.25 µM] | 125% [1.25 µM] | 133% [1.25 µM] | 103% [1.25 µM] | 117% [1.25 µM] | 85.9% [1.25 µM] | 122% [1.25 µM] | 107% [1.25 µM] | 116% [1.25 µM] | 104% [1.25 µM] |  | 116% [1.25 µM] | 123% [1.25 µM] | 99.9% [1.25 µM] | 83.1% [1.25 µM] |
| O=C(N=Nc1c(O)[nH]c2ccccc12)Nc1ccccc1Cl | 77.1% | 84.8% | 97.5% | 93.6% | 94.4% | 65.3% | 101% | 89.4% | 93% |  | 96.6% | 84.5% | 19.8% | 78.2% | 53.6% |  | 85.2% | 89.8% |
| Nc1nc2c(s1)CCc1cn(S(=O)(=O)c3ccccc3)cc1-2 | 75.2% and 92.8% | 98.9% and 91.4% |  | 102% and 104% | 106% and 109% | 100% | 96% and 108% | 86.4% and 107% | 91.9% and 103% | 81.6% and 111% | 84% and 109% | 91.1% and 107% | 93.4% and 94.3% | 111% and 106% | 94.6% and 108% |  | 99.7% and 99.3% | 84.5% and 100% |
| Cc1ccc(S(=O)(=O)OC[C@@]2(C)CC[C@]3(C)CC[C@]4(C)C(=C3C2)C=C[C@@H]2[C@@]3(C)CCCNC(C)(C)[C@@H]3CC[C@]24C)cc1 | -30.9% (active) | -66% (active) |  | 34.8% | 104% | -2.07% (active) | 23.5% | 83.4% | -19.7% (active) | -57.7% (active) | 83.6% | -38.2% (active) | -4.17% (active) |  | -75.8% (active) | -40.5% (active) | -85.8% (active) | -91.4% (active) |
| COc1cc2c(cc1OCCCOC1=C=C=C(c3ccc4c(c3)c3cc(-c5ccc(OCCCOc6cc7c(cc6OC)C(=O)N6CCC[C@H]6C=N7)cc5)ccc3n4S(=O)(=O)c3ccc(C)cc3)C=C1)N=C[C@@H]1CCCN1C2=O | -74% (active) | 17.9% |  | 113% | 93.7% | 14% | 0.652% (active) | 2.22% (active) | 94% | 37.1% | 277% | 44.5% | 23% | -43.2% (active) |  | 58.2% | 6.31% (active) |  |
| [2H]C([2H])([2H])Oc1cc(F)ccc1/C=C/C(=O)/C=C(/C=C/c1ccc(F)cc1OC([2H])([2H])[2H])OB(F)F | 41.7% | 3.53% (active) |  | 104% | 101% | 12% | 10.5% | 46.3% | 1.89% (active) | 33.1% | 36.8% |  | 20.1% | 56% | 61.6% |  | 22.3% | -11.1% (active) |
| Cc1nnc(NS(=O)(=O)c2ccc(N=Nc3ccc(N)nc3N)cc2)s1 | 94.2% and 94.5% | 105% |  | 98.7% and 99.3% | 111% | 123% and 108% | 124% and 105% | 121% and 105% | 102% and 106% | 114% | 90.4% and 108% |  | 105% and 106% | 105% | 104% and 103% | 110% and 105% | 108% and 106% |  |
| CCCCC1COc2cccc3c2N1C=C/C3=C\C(=O)N(C)c1cccc(Cl)c1 (centres undefined) | 94.9% | 92.3% |  | 102% | 95.3% | 103% | 96.4% | 99.8% | 97.7% | 88.7% | 107% | 101% | 104% | 111% | 105% | 72.8% | 102% | 91.2% |
| C=CCN1C=CC(=O)[C@H](O[Si](C)(C)C(C)(C)C)[C@@H]1/C=C/c1ccccc1 | -25.6% [100 µM] (active) | -16% [100 µM] (active) |  | -82.8% [100 µM] (active) | -87.6% [100 µM] (active) | -56.3% [100 µM] (active) | -73.5% [100 µM] (active) | -24.1% [100 µM] (active) | -74.7% [100 µM] (active) | -80.7% [100 µM] (active) | -62.4% [100 µM] (active) | -48.2% [100 µM] (active) | -75.1% [100 µM] (active) | -87.3% [100 µM] (active) | -71.8% [100 µM] (active) | -84% [100 µM] (active) | -58.9% [100 µM] (active) | -77.5% [100 µM] (active) |
